High-throughput results as filed in PubChem.
Pol eta inh-1 – DNA polymerase eta (human) inhibition | 1.2% of 390,000 active | Potency, µM (titrated, usually from 114 µM), for inactives: top-dose activity change, negative = inhibition, hits mostly inhibitors | AID 588591 | Q9Y253 | recombinant Pol eta, fluorescent DNA replication assay; note: potency is the fitted concentration of half-maximal effect; % is set by controls: 0 for no effect and ±100 for the full control effect
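Fluorescent replication assay: 50 nM final substrate added after a 15 min room-temperature compound preincubation with 10 nM enzyme. Signal taken at 0 min and again at 10 min.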
POLB inh – DNA polymerase beta (human) inhibition. P06746. Pol beta primer extension/strand displacement, fluorescence kinetic. Potency, µM (highest dose often 114 µM), for the others: at the highest dose activity change, negative = inhibition, most hits filed as inhibitors. 1.3% of 340,000 active. AID 485314; note: potency is the fitted concentration of half-maximal effect; % is set by controls: 0 for no effect and ±100 for the full control effect
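Preincubation: enzyme (10 nM) with compound, 15 min, RT. Reaction: substrate added to 50 nM final. Reads: 0 and 10 min. Analysis: normalized, Hill fit.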
Pol kappa inh-1 – inhibitors of human DNA polymerase kappa. Q9UBT6. purified Pol kappa, fluorescent DNA synthesis assay, 10 min. Potency, µM (highest dose often 107 µM), for inactives: at the top dose activity, negative = inhibition, usual class: inhibitors. 0.53% of 400,000 active; note: potency is the fitted concentration of half-maximal effect; % is set by controls: 0 for no effect and ±100 for the full control effect
Target sequence (Q9UBT6 whole entry, looked up): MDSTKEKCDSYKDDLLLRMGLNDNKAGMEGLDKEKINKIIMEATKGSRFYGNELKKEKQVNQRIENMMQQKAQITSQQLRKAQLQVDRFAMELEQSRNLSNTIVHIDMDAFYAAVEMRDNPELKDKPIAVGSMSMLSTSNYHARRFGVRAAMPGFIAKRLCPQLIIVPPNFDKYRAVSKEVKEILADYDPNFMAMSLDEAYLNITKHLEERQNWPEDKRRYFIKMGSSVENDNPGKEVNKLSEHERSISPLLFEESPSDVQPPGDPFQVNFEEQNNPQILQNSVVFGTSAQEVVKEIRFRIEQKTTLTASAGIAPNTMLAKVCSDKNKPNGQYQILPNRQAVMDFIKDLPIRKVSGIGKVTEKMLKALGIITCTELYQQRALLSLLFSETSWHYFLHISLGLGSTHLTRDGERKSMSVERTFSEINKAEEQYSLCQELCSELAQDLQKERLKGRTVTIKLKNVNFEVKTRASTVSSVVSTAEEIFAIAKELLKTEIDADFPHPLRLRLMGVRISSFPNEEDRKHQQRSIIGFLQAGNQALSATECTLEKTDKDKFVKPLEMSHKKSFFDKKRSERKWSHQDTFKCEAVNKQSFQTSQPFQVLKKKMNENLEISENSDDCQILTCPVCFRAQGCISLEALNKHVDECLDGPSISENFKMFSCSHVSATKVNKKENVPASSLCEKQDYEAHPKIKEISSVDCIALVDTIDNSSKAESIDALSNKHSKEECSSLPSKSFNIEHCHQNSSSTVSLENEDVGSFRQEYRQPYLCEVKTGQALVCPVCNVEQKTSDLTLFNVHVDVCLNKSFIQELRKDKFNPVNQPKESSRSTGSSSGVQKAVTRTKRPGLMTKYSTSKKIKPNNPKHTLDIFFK
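Readout: fluorescence, taken kinetically at 0 and 10 min. Conditions: 10 nM Pol kappa, 15 min RT compound preincubation, 50 nM substrate final. Controls: enzyme-free buffer wells.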
WRN helicase inh-1 – WRN helicase (human) inhibition. Q14191. 0.46% of 360,000 active. WRN helicase unwinding, fluorescent forked duplex, kinetic. Potency, µM (top dose mostly 114 µM), without a hit: top-dose activity change, negative = inhibition, hits mostly inhibitors. AID 651768; note: potency is the fitted concentration of half-maximal effect; % is set by controls: 0 for no effect and ±100 for the full control effect; nearly all actives have a fitted effect of over 55% in size
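WRN at 20 nM final was preincubated with compound for 15 min at room temperature; reaction started with 100 nM forked duplex oligonucleotide carrying fluorophore and quencher plus 2 mM ATP (final). Unwinding followed kinetically by red fluorescence (ex 525/em 598 nm).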
PI5P4K alpha inh – blocks human PI5P4K alpha kinase activity. PI5P4Kalpha enzyme, ADP-Glo luminescence, 60 min; active compounds read low. max response, %. 1.2% of 330,000 active; active = max response of -50% or lower; inconclusive = between -30% and -50%; inactive = -30% or higher; note: value at the top dose of about 77 µM; % is set by controls: 0 for no effect and ±100 for the full control effect
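PI5P4Kalpha ADP-Glo assay; 5 microM ATP final; 60 min RT reaction; HEPES pH 7.4/EGTA/CHAPS, 5% DMSO; controls lacking substrate or enzyme; luminescent end-point.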
Pol iota inh – inhibitors of human DNA polymerase iota; Q9UNA4; Pol iota fluorescent replication assay, 10 min; Potency, µM (highest dose often 115 µM), without a hit: at the highest dose activity, negative = inhibition, usual class: inhibitors; 1% of 390,000 active; AID 588590; note: potency is the fitted concentration of half-maximal effect
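Fluorescent replication assay read twice, at 0 min and 10 min after adding 50 nM (final) substrate. Enzyme (10 nM) and compounds were first incubated 15 min at room temperature; enzyme-free buffer wells were negative controls.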
TbPGK inh – validation of Trypanosoma brucei phosphoglycerate kinase inhibitors. shares compounds with Pol kappa inh-1. TbPGK coupled GAPDH assay, Kinase-Glo luminescence. Potency, µM (titrated, usually from 57.5 µM), inactives show at the highest dose activity change, negative = inhibition, hits mostly inhibitors. 79% of 500 active. AID 686980; note: potency is the fitted concentration of half-maximal effect; % is set by controls: 0 for no effect and ±100 for the full control effect; nearly all actives have a fitted effect of over 65% in size
Pol iota confirm – Inhibitors of human DNA polymerase iota, confirmation. Pol iota primer extension, TAMRA/BHQ fluorescence. shares compounds with Pol kappa inh-1. 77% of 1,500 active. AID 720496. Potency, µM, actives largely listed as inhibitors; note: potency is the fitted concentration of half-maximal effect
Pol kappa inh-2 – Pol kappa (human) inhibition, cherry-pick confirmation | Potency, µM, actives largely listed as inhibitors | shares compounds with Pol eta inh-1 | purified Pol-kappa, fluorescent strand-displacement substrate | 76% of 920 active; note: potency is the fitted concentration of half-maximal effect
Pol eta inh-2 – Pol eta (human) inhibition, cherry-pick confirmation; Potency, µM, most hits filed as inhibitors; shares compounds with Pol eta inh-1; AID 720502; Pol eta primer extension, TAMRA/BHQ fluorescence, 10 min; 64% of 2,600 active; note: potency is the fitted concentration of half-maximal effect
WRN helicase inh-2 – confirmation of human WRN helicase inhibitors | AID 720497 | shares compounds with WRN helicase inh-1 | WRN helicase DNA unwinding, fluorescence kinetic | 63% of 610 active | Potency, µM (series often up to 57.1 µM), inactives show at the highest dose activity, negative = inhibition, actives largely listed as inhibitors; note: potency is the fitted concentration of half-maximal effect; nearly all actives have a fitted effect of over 65% in size
TO DNA binding – DNA binding via thiazole orange displacement | shares compounds with WRN helicase inh-1 | thiazole orange DNA binding displacement, fluorescence | Potency, µM (titrated, usually from 57.1 µM), without a hit: at the top dose activity change, negative = inhibition, usual class: inhibitors | 10% of 610 active;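 note: drop in dye fluorescence marks compound binding to DNA; potency is the fitted concentration of half-maximal effect; % is set by controls: 0 for no effect and ±100 for the full control effect; nearly all actives have a fitted effect of over 60% in size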
BLM helicase inh – blocks human BLM helicase in WRN counterscreen; shares compounds with WRN helicase inh-1; Recombinant BLM helicase DNA unwinding, red fluorescence; Potency, µM (titrated, usually from 57.1 µM), without a hit: at the top dose activity change, negative = inhibition, most hits filed as inhibitors; 60% of 610 active; note: potency is the fitted concentration of half-maximal effect; nearly all actives have a fitted effect of over 60% in size
* marks the source's active call; other numbers are inactive results; ? = inconclusive; nt = not tested or not shown; [ ] = another dose, or the depositor's remark. Rows were chosen to be rich in hits. Some 2.8% of all compounds tested hit in one or more screens of this group. Unless noted, calls come from the whole dose curve; as a rule, active = well fitted curve in the direction sought with a large enough effect; inconclusive = small, poorly fitted or top-dose-only effect, or another doubt; inactive = no such curve, though single readings can be large; an effect the other way counts as inactive or inconclusive.

SMILES	Pol eta inh-1	POLB inh	Pol kappa inh-1	WRN helicase inh-1	PI5P4K alpha inh	Pol iota inh	Pol iota confirm	Pol eta inh-2	WRN helicase inh-2	TO DNA binding	BLM helicase inh	others
Cc1cc(C)nc(N/N=C/C2=C(N3CCOCC3)C(=C\c3ccc(Cl)cc3)/CC2)n1	-6.4%	-7.1%	-15.7%	-11.9%	-12.5	?	nt	nt	nt	nt	nt
O=C(O)c1ccccc1NS(=O)(=O)c1ccc(N/N=C/c2cccc(O)c2O)c([N+](=O)[O-])c1	3.16µM*	nt	28.2µM*	20µM*	?	10µM*	33.6*	30.1*	19.2µM*	27.1µM*	6.07µM*	TbPGK inh=11.6µM*
CC(Sc1nc(=O)cc(N)n1CCc1ccccc1)C(=O)Nc1ccccc1C#N (stereo not given)	2.4%	19.6%	6.6%	nt	nt	8.2%	nt	nt	nt	nt	nt
CC12C(=O)N(c3cccc4cccnc34)C(=O)C1C1C=CC2C1 (stereo not given)	-17.2%	9.4%	5.0%	-2.4%	8.4	27.8%	nt	nt	nt	nt	nt
COc1ccc(-c2cn3c(n2)sc2cc(C(=O)NCCCN4CCCCCC4)ccc23)cc1	?	0.4%	-34.9%	nt	nt	17.1%	nt	nt	nt	nt	nt	Pol kappa inh-2=?
COC(=O)c1c(NC(=O)COC(=O)[C@@H](NS(=O)(=O)c2cccc(Cl)c2)C(C)C)sc2c1CCC2	-26.5%	3.0%	-2.8%	-15.7%	-10.6	15.2%	nt	nt	nt	nt	nt
C/C(=N\NC(=O)Cc1cccn1C)c1ccc2ccccc2c1	-4.6%	19.0%	-10.2%	-11.9%	-20.5	7.0%	nt	nt	nt	nt	nt
N#CNC(=O)c1ccc(-n2cccc2/C=C2\NC(=O)N(CC(=O)Nc3ccc(F)cc3)C2=O)cc1	nt	nt	nt	nt	nt	nt	26.7*	47.8*	6.07µM*	9.61µM*	3.83µM*
COc1c(O)cc2c(c1O)C1OC(CO)C(O)[C@H](O)[C@H]1OC2=O (stereo not given in full)	nt	nt	-3.7%[60.1 µM]	nt	nt	nt	nt	nt	nt	nt	nt
CCSc1nnc(NC(=O)CSc2sc3c(O)cc(=O)[nH]c3c2C#N)s1	3.55µM*	35.5µM*	20µM*	17.8µM*	-102.2*	3.55µM*	42.3*	23.9*	19.2µM*	?	?	Pol kappa inh-2=9.47*
CCOC(=O)C(C)N1C(=O)S/C(=C\c2ccc(-c3ccccc3C(=O)O)o2)C1=O (stereo not given)	3.16µM*	22.4µM*	-17.2%	25.1µM*	?	?	16.8*	16.9*	15.2µM*	-5.7%	21.5µM*	Pol kappa inh-2=2.99*
Cc1cc(C)c2c(=O)c3c(oc2c1)C(=O)N(Cc1ccco1)C3c1ccccc1F (stereo not given)	nt	10.3%	6.5%	nt	nt	24.4%	nt	nt	nt	nt	nt
N#C/C(=C\c1ccc(O)c(O)c1)C(=O)Nc1cccc2ncccc12	2.82µM*	0.794µM*	3.98µM*	14.1µM*	-71.9*	3.16µM*	6.7*	3.79*	4.29µM*	12.1µM*	1.71µM*
COc1cc(C=NNc2ccc(S(=O)(=O)Nc3ccccc3C(=O)O)cc2[N+](=O)[O-])ccc1O	50.1µM*	nt	-26.9%	79.4µM*	-68.8*	?	75.2*	19*	24.1µM*	24.1µM*	27.1µM*
COc1cccc2c1C(=O)c1c(O)c3c(c(O)c1C2=O)CC(O)(C(=O)CO)CC3OC1CC(N(C)C)C(O)C(C)O1 (stereo not given)	?	nt	?	2.99µM*	-0.5	39.8µM*	2.67*	26.9*	17.1µM*	170.9%	27.1µM*	Pol kappa inh-2=33.6*
COc1cc2c(cc1NC(=O)CSc1nc3ccccc3[nH]1)oc1ccccc12	50.1µM*	5.1%	?	?	nt	44.7µM*	42.3*	42.6*	-22.7%	24.7%	?
COC(=O)c1ccc(N2NC(=O)/C(=C/c3ccc(-c4ccc(Cl)c(C(=O)O)c4)o3)C2=O)cc1	3.16µM*	22.4µM*	28.2µM*	35.5µM*	?	8.91µM*	26.7*	7.57*	17.1µM*	?	21.5µM*	Pol kappa inh-2=4.74*
COc1ccc(NC(=O)c2ccccc2OCC(=O)Nc2ccc(Br)cc2)cc1	nt	nt	-12.0%	nt	nt	-3.2%	nt	nt	nt	nt	nt
O=C(O)COc1ccc(/C=N/NC(=O)c2ccc(-c3csc(Nc4ccc(Cl)cc4)n3)cc2)cc1	2.51µM*	?	7.94µM*	12.6µM*	-69.2*	2.82µM*	2.99*	10.7*	4.29µM*	5.41µM*	0.857µM*
CCC(C(=O)O)N1C(=O)/C(=C/c2cccn2C)SC1=S (stereo not given)	2.5%	-0.7%	-32.1%	-0.2%	0.9	?	nt	nt	nt	nt	nt
Nc1nonc1-c1nc2ccccc2n1CC(=O)N/N=C/c1ccc(-c2cccc(C(=O)O)c2)o1	17.8µM*	20µM*	?	39.8µM*	-59.5*	17.8µM*	75.2*	23.9*	24.1µM*	?	24.1µM*
Oc1ccc(C2=Nn3c(nnc3-c3ccco3)SC2)cc1O	3.16µM*	3.98µM*	20µM*	11.2µM*	?	2.24µM*	26.7*	19*	15.2µM*	-23.9%	17.1µM*	TbPGK inh=5.8µM*
Cc1sc2ccccc2[n+]1CC(=O)c1ccccc1	-18.8%	27.5%	4.0%	10.8%	-15.3	?	nt	nt	nt	nt	nt
O=C1/C(=C\c2cc([N+](=O)[O-])ccc2O)SC(=S)N1Cc1ccc(Cl)cc1	?	3.16µM*	-3.7%	5.97µM*	?	?	33.6*	23.9*	5.41µM*	20.7%	3.04µM*
CN(C)/C=C1\SC(=S)N(c2ccc(Br)cc2)C1=O	?	?	?	?	0.3	39.8µM*	18.9*	75.7*	24.1µM*	2.8%	21.5µM*
